This note sets out measurements from PubChem BioAssay (EPA / NIEHS).

Records with an inconclusive call do not appear. Activity calls are given as the source filed them. Rule for the calls: active = hit-call score of the fitted dose curve at least 0.9, where 1 is the maximum; inconclusive = response in the unintended direction; inactive = score below 0.9.

The nature of the assay: NVS_IC_rCaBTZCHL: NovaScreen (NVS) Ion Channel Assay for Calcium Channel, Type L, Benzothiazepine Site (CaBTZCHL) (AID 2283337). The procedure: NVS_IC_rCaBTZCHL is a biochemical, single-readout assay that uses extracted gene-proteins from Rat cortical membranes in a tissue-based cell-free assay. Measurements were taken 1.5 hours after chemical dosing in a 48-well plate.NVS_IC_rCaBTZCHL is one of one assay component(s) measured or calculated from the NVS_IC_rCaBTZCHL assay. It is designed to make measurements of radioligand binding, a form of binding reporter, as detected with scintillation counting signals by Filter-based radiodetection technology.Data from the assay component NVS_IC_rCaBTZCHL was analyzed into 1 assay endpoint. This assay endpoint, NVS_IC_rCaBTZCHL, was analyzed in the positive analysis fitting direction relative to DMSO as the negative control and baseline of activity. Using a type of binding reporter, loss-of-signal activity can be used to understand changes in the binding as they relate to the gene Cacna1a. Furthermore, this assay endpoint can be referred to as a primary readout, because the performed assay has only produced 1 assay endpoint. To generalize the intended target to other relatable targets, this assay endpoint is annotated to the ion channel intended target family, where the subfamily is calcium channel.
Binding assays used specific radioligands (tritiated, iodinated) with non-radioactive competitive displacement ligands in agonist or antagonist protocols (as indicated) and various reference compounds and inhibitors to titrate specific binding to receptors and transporters. Most enzyme assays (CYPs, kinases, phosphatases, proteases, HDACs) used recombinant protein and specific substrates (fluorescence mostly, some colorimetric and radioactive) and inhibitors, followed by a biochemical separation of substrate and product. All assays for the biochemical HTS were initially run in duplicate at a single concentration (10 uM for CYP450 assays and 25 uM for all others). […] Each assay was run with positive and negative controls, and concurrent controls on every plate. The follow-up (secondary) screen tested active chemical-pairs in concentration series, as well as a few additional assays not tested in the primary screen, some selected negative inactives, and several cases re-run in the concentration series for confirmatory purposes.
Turning to `CCc1nc(N)nc(N)c1-c1ccc(Cl)cc1`, the AC50 is 8.32 µM (active).
On to `COC(=O)[C@H]1[C@H]2C[C@@H]3c4[nH]c5cc(OC)ccc5c4CCN3C[C@H]2C[C@@H](OC(=O)c2cc(OC)c(OC)c(OC)c2)[C@@H]1OC`, for which the concentration at half-maximal activity (AC50) is 6.93 µM (active).
For `NC(=Nc1ccccc1)Nc1ccccc1` the value was 40.6 µM (active); for `CCN(CC)CCOc1ccc(C(=C(Cl)c2ccccc2)c2ccccc2)cc1`, 1.02 µM (active); for `O=C(O)c1[nH]n(-c2ccc(S(=O)(=O)O)cc2)c(=O)c1N=Nc1ccc(S(=O)(=O)O)cc1`, 10.4 µM (active).
Take `CN(C)C(=O)NC1(c2ccccc2)CCN(CCC[C@]2(c3ccc(Cl)c(Cl)c3)CCCN(C(=O)c3ccccc3)C2)CC1`: the concentration at half-maximal activity (AC50) was 1.24 µM (active).
On to `CN(C)CCCN1c2ccccc2Sc2ccc(Cl)cc21`, for which the concentration at half-maximal activity (AC50) is 2.52 µM (active).
Take `COc1ccc(OC(F)(F)F)cc1CN[C@H]1CCCN[C@H]1c1ccccc1`: the concentration at half-maximal activity (AC50) was 1.24 µM (active).
Consider `CCC(C)N(C)C(=O)c1cc2ccccc2c(-c2ccccc2Cl)n1` (configuration not stated), for which the AC50 was 9.12 µM (active).
On to `O=C(N[C@@H](c1ccccc1)[C@@H]1CCCCN1)c1cccc(C(F)(F)F)c1Cl`, for which the AC50 is 0.967 µM (active).
For `CSc1ccc(Oc2ccc(S(N)(=O)=O)cc2CN(C)C)cc1C`, the concentration at half-maximal activity (AC50) is 10.1 µM (active).
Turning to `CN(C)C(=O)NC1(c2ccccc2)CCN(CC[C@@]2(c3ccc(F)c(F)c3)CN(C(=O)c3ccccc3)CCO2)CC1`, the AC50 was 2.2 µM (active).

As a reminder, the AC50 is the concentration at which the activity in the assay is half-maximal.
